Bioassay records deposited in PubChem by several laboratories.
An excerpt weighted towards active compounds, which were near 1.4% of everything screened.
HTR5A inv ctr – HTR5A inverse agonists in luminescence cell assay, primary screen, counter-screen for OPRM1-OPRD1 heterodimer inverse agonist project, full-deck HTS; inhibition, % at 9.3 µM; 0.083% of 340,000 active; HTR5A cell line, inverse agonism; in the data active = inhibition mostly above about 23%, no sharp cut-off; inactive = mostly below about 18%;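 note: 0% = cells with DMSO and 100% = no-cell wells with DMSO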
beta cell repl – inducers of MIN6 beta-cell proliferation, primary screen, ATP luminescence, uHTS; MIN6 cells proliferation, ATPlite luminescence, 48 h; cells starved in 0.2% serum; 100% = growth in 10% serum; proliferation, % at 10 µM; 0.29% of 330,000 active; AID 2380, 2010;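 active = compounds whose signal lies at least 3.5 SD above the mean of all wells on their plate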;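 note: 0% = DMSO-treated cells in low-serum medium and 100% = 10% serum control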
MOR-DOR ag-1 – agonists of OPRM1-OPRD1 heterodimerization, primary screen, cell-based, luminescence; cells; activation, % at 9.3 µM; 0.3% of 340,000 active; AID 504326, 2011;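 note: 0% = vehicle-treated cells and 100% = reference agonist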
pCIP destab – p/CIP-EGFP fusion destabilizers, primary screen, fluorescence, F442A cells. decrease of EGFP signal, % at 10 µM. 0.01% of 290,000 active. 16 h. Q05BA5;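 active = EGFP signal decrease of at least 30% at 10 µM or well 3 SD below plate mean, unless failing retest; inactive = the rest, including hits failing retest or dose response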
Target sequence (Q05BA5 1-1403): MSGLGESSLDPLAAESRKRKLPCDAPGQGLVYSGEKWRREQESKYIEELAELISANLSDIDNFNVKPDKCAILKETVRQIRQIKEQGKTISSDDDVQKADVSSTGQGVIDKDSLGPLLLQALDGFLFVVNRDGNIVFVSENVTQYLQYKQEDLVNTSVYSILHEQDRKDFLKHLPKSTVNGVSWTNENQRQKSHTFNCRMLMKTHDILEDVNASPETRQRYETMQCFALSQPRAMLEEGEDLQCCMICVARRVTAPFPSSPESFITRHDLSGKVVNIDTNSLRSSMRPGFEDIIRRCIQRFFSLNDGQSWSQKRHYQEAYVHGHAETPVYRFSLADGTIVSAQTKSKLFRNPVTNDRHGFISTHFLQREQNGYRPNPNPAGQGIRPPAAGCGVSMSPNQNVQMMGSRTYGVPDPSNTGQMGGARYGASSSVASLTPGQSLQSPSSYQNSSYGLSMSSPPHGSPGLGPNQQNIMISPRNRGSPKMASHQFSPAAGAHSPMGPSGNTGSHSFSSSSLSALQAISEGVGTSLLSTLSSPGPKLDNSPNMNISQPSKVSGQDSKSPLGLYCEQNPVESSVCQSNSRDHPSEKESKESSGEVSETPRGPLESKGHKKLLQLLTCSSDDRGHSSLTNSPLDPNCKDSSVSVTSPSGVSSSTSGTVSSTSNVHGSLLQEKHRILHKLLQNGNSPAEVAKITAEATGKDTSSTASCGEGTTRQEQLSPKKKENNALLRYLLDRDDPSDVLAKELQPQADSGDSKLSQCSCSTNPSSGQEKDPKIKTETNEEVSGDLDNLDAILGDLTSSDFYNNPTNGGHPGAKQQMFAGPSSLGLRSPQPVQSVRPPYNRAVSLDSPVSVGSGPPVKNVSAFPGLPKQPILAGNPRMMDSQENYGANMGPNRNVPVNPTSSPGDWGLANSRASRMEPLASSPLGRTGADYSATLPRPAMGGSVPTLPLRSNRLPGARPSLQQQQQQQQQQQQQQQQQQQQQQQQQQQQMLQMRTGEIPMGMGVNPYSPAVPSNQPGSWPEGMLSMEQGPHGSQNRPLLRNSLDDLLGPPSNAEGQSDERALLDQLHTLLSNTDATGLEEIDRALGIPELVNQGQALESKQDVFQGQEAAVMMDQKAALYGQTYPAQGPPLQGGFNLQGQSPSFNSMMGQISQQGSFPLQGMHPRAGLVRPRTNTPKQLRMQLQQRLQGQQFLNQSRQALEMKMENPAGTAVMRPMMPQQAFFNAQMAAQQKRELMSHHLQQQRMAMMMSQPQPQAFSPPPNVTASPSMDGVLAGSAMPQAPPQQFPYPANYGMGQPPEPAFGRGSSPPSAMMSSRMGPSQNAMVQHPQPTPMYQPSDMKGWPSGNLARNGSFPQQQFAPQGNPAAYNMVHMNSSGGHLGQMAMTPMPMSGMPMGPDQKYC
HTR5A ag – HTR5A agonists in luminescence cell assay, primary screen, counter-screen for OPRM1-OPRD1 heterodimer agonist project, full-deck HTS. 5-hydroxytryptamine receptor 5A (Homo sapiens), P47898. cell-based. activation, % at 9.3 µM. 0.61% of 340,000 active. AID 504692, 2011; in the data active = activation mostly above about 9.5%, no sharp cut-off; inactive = mostly below about 7.6%;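 note: 0% = cells with vehicle only and 100% = reference agonist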
MOR-DOR inv ag – inverse agonists of MOR-DOR heterodimerization, primary screen, cell-based, luminescence; cell-based MOR-DOR heterodimer luminescence, inverse agonism; inhibition, % at 9.3 µM; 0.21% of 340,000 active; Mu-type opioid receptor (Homo sapiens) + Delta-type opioid receptor (Homo sapiens), …; AID 504357, 2011; in the data active = inhibition above about 22%, passing the limit was not always enough;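 note: 0% = cells with DMSO and 100% = wells without cells with DMSO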
MOR-DOR ag-2 – OPRM1-OPRD1 heterodimerization promoters, counter-screen for HTR5A agonist project, cell-based, luminescence. shares compounds with HTR5A ag. U2OS counter-screen cells, complementation luminescence, 3 h. activation, % at 9.3 µM. 13% of 800 active
HTR5A ag confirm – HTR5A agonists, retest of hits, confirmation, cell-based, luminescence; HTR5A agonist cell assay; shares compounds with HTR5A ag; activation, % at 9.3 µM; 17% of 800 active; in the data active = activation above about 17%;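 note: 0% = cells with vehicle only and 100% = full reference agonist response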
Active calls of the source: *; . = no result shown. Cut-off read from the data, not from the text of the source, unless noted: active = activation above about 18%; inactive = the rest.

SMILES	HTR5A inv ctr	beta cell repl	MOR-DOR ag-1	pCIP destab	HTR5A ag	MOR-DOR inv ag	MOR-DOR ag-2	HTR5A ag confirm
CC(C)NC(=O)N(C)C[C@H]1Oc2c(cccc2N(C)C)C(=O)N([C@H](C)CO)C[C@@H]1C	-8.0	3.0	-1.3	.	2.7	7.3	.	.
CCN(CC)CCCN(C(=O)c1ccc(Br)cc1)c1nc(-c2ccc(OC)cc2)cs1	4.5	-4.9	6.5	12.9	2.3	-36.0	.	.
C=CC[C@H](CC(=O)N(CCO)Cc1ccccc1)C(=O)N[C@H](COC(=O)[C@@H](CC=C)CC(=O)OC(C)(C)C)Cc1c[nH]c2ccccc12	1.5	-5.9	-2.1	.	5.2	9.7	.	.
COc1ccc(-c2nn(-c3ccccc3)cc2/C=C/C(=O)N(C)CC(=O)Nc2cccc(F)c2)cc1OC	10.8	.	0.2	.	15.2*	-0.7	2.4	1.1
COc1ccc(-c2ccc(=O)n(CC(=O)NCC3COCCO3)n2)cc1 (stereo unspecified)	26.4	-3.4	-0.3	.	-10.1	1.7	.	.
Cc1nc2ccccc2n1CC(=O)c1ccccc1	-8.5	-1.9	-2.5	-1.4	-0.4	12.9	.	.
Cc1cc(-c2nn(-c3ccccc3F)cc2CN2CCC(C(N)=O)CC2)c(C)s1	4.4	2.3	-0.6	-5.6	-1.1	3.1	.	.
COc1ccc(-c2nc(-c3ccccc3)c(-c3cccs3)[nH]2)cc1OC	9.0	-3.5	0.6	-9.5	-3.4	-3.8	.	.
CCOC(=O)c1c(C)[nH]c(=S)c(C#N)c1-c1ccc(OC)cc1	5.7	-2.1	-2.0	-12.8	-3.2	12.7	.	.
C=CCc1cccc2cc(C(=O)N3CCN(C(=O)c4ccccc4)CC3)c(=O)oc12	-48.5	9.8	-0.2	-8.4	16.3*	2.0	0.0	-3.5
CC(=O)c1cccc(NC(=O)COc2ccccc2)c1	-36.5	-1.7	-0.7	-5.3	15.3*	3.5	4.5	13.0
COc1cc(NC(=O)COc2ccccc2[N+](=O)[O-])ccc1NC(=O)c1cccs1	-42.5	.	9.3	-13.3	15.6*	-49.5	7.1	9.1
COc1cccc(NC(=O)COc2ccc(S(=O)(=O)NC(C)C)cc2)c1	-36.6	-0.6	-0.5	2.6	15.3*	2.2	2.5	2.3
Cc1nc2ccccc2n1CC(=O)c1ccc(O)c(O)c1	-64.0	5.7	0.2	.	21.8*	-1.4	0.7	20.5*
COc1cc(/C=C2/CC/C(=C/c3ccc(O)c(OC)c3)C2=O)ccc1O	13.6	-4.8	10.2	-11.2	23.5*	-53.3	0.2	5.2
CCn1c(N2CCN(C(=O)NC3CCCCC3)CC2)nc2ccccc21	-47.5	-0.3	-0.5	-10.5	23.9*	2.9	15.8	1.9
CCn1c(C)nc2cc(C(=O)NN=Cc3ccccc3OC(F)F)ccc21	-45.6	1.6	-1.4	.	18.4*	6.2	16.4	7.0
Cc1ccc(S(=O)(=O)NN=C2C3CC4CC(C3)CC2C4)cc1	0.1	-1.6	-4.2	.	15.0*	20.3	-0.1	2.2
O=C(Oc1c(CN2CCOCC2)cc(Cl)c2cccnc12)c1cccs1	10.2	-6.5	0.4	8.9	-3.7	-2.0	.	.
CCOc1ccc(S(=O)(=O)N2CCNC(=O)C2)cc1	-56.6	-2.5	0.1	.	20.4*	-0.3	-0.3	1.8
c1ccc2c(NCCc3c[nH]c4ccccc34)c3ccccc3nc2c1	-67.9	-6.0	3.1	-11.3	17.3*	-17.3	6.9	2.1
NNS(=O)(=O)c1ccc(Sc2ccccn2)c([N+](=O)[O-])c1	14.5	-0.7	-3.1	-7.1	14.9*	15.5	-0.2	13.3
CCOC(=O)[C@H]1[C@H]2COc3ccc(Br)cc3[C@@H]2N2C(=O)CN(Cc3ccc(F)cc3)C(=O)[C@@]12C	2.5	-7.0	1.1	.	3.1	-7.1	.	.
CCC(=O)c1ccc(OCC(=O)NCc2ccccc2CN2CCCC2)cc1	1.1	-1.4	-3.3	.	-0.4	13.2	.	.
Cc1nnc(SCc2ccc(C(=O)O)cc2)s1	-17.5	-2.6	-1.8	1.2	16.3*	9.4	2.4	2.2
SMILES	HTR5A inv ctr	beta cell repl	MOR-DOR ag-1	pCIP destab	HTR5A ag	MOR-DOR inv ag	MOR-DOR ag-2	HTR5A ag confirm
CCC(=O)OCC(=O)N=c1sccn1Cc1ccccc1Cl	10.2	3.9	-0.6	-11.8	-5.2	3.2	.	.
COc1ccc(CNC(=O)COC(=O)C2=COCCO2)cc1	17.5	-2.8	-1.8	-4.0	-3.8	10.8	.	.
Cc1ccccc1NC(=O)C(=O)NCCc1c[nH]c2ccccc12	-190.0	-2.4	3.0	-13.8	34.7*	-16.4	2.2	61.0*
Cc1nc2ccc(NC(=O)[C@@H](NC(=O)c3c(F)cccc3F)C(C)C)cc2s1	0.3	-5.8	-3.0	.	-0.1	12.3	.	.
O=C(Nc1ccc(Nc2ccccc2)cc1)c1c(F)c(F)c(F)c(F)c1F	-7.2	-4.7	4.8	2.6	16.0*	-23.8	10.6	3.5
O=C(CCc1nc2ccccc2s1)NCc1ccccc1F	20.7	-4.3	-0.2	-2.2	2.7	1.1	.	.
CN1C[C@@H]2[C@@H]3C(=O)N(C)C(=O)[C@@H]3[C@](C)(C1=O)N2C(=O)c1ccc(C(F)(F)F)cc1	-3.3	.	-3.7	.	1.1	21.5	.	.
Cc1ccc(S(=O)(=O)Nc2ccc3nc(C)sc3c2)cc1	5.9	-2.1	0.3	-14.8	-0.7	-1.6	.	.
COc1ccc(C(=O)CCC(=O)NCCc2c[nH]c3ccccc23)cc1	-156.4	-3.7	-4.5	-1.0	44.3*	20.1	0.2	42.1*
COc1ccc(Nc2nc(N)nc(CN3CCOCC3)n2)cc1	19.7	-2.7	-1.3	-4.5	-0.1	6.7	.	.
COc1cc(Br)c(/C=C/c2ccc3cccc(O)c3n2)cc1OC	4.5	-6.5	1.7	2.8	-1.2	-8.1	.	.
OC(CNC1Cc2ccccc2C1)COc1ccc(Cl)cc1 (stereo unspecified)	-13.9	-3.7	1.8	-0.3	-3.6	-8.8	.	.
CSc1cccc(NC(=O)N2CCc3ccc(NC(=O)c4ccccn4)cc3C2)c1	-9.9	-5.1	1.4	-1.8	15.7*	-7.1	17.6	16.3
CCOC(=O)c1c(CSC(=N)N)n(-c2ccc(C)cc2)c2cc(Br)c(OC(C)=O)cc12	-97.7	-6.0	16.1	2.5	16.7*	-93.4	14.0	7.6
COc1ccc(C(=O)NCc2c(C)nn(Cc3ccccc3)c2C)cc1S(=O)(=O)N1CCOCC1	-42.2	-2.3	-3.1	.	16.6*	12.5	0.5	-0.3
